From PubChem
Hits are enriched below; roughly 2.9% of the tested compounds scored in any of these assays.
ADAM17 inh – ADAM17 inhibitors, primary screen, biochemical, QFRET. Disintegrin and metalloproteinase domain-containing protein 17 (Homo sapiens), P78536. recombinant ADAM17, EDANS/DABCYL FRET peptide cleavage. inhibition, % at 6.95 µM. 370,000 compounds, 0.83% hits. AID 720648, 2013;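 active means inhibition above the mean of compounds lying between control limits plus 3 SD, set per campaign, cut at about 8.5% in these data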
PLC-gamma1 inh – PLC-gamma1 enzyme inhibitors, primary screen, biochemical, fluorescence, purified enzyme; AID 720700, 2013; 370,000 compounds, 0.84% hits; inhibition, % at 12.2 µM; fluorogenic substrate
ADAM10 inh – human ADAM10 inhibitors, primary screen, biochemical, QFRET, HTS | AID 720582, 2013 | 370,000 compounds, 0.62% hits | recombinant ADAM10, EDANS/DABCYL FRET peptide cleavage, 3 h | inhibition, % at 7 µM | Disintegrin and metalloproteinase domain-containing protein 10 (Homo sapiens), O14672;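 active means inhibition above a per-campaign cutoff equal to the mean of compounds falling between control-based bounds plus 3 SD, cut at about 20% in these data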
PLCb3 inh – human PLC-beta3 inhibitors, primary screen, biochemical, fluorescence; 370,000 compounds, 0.18% hits; 1-phosphatidylinositol 4,5-bisphosphate phosphodiesterase beta-3 (Homo sapiens), Q01970; inhibition, % at 12.2 µM; Purified PLC-beta3, fluorogenic substrate; in the data active means inhibition above about 11%
KLK7 zymogen act – proKLK7 zymogen activators, primary screen, biochemical, fluorescence intensity; AID 652039, 2013; activation, % at 7 µM; 370,000 compounds, 0.9% hits; purified proKLK7, EDANS-DABCYL substrate fluorescence; 100% is mature enzyme control, 0% vehicle;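 active means activation above the mean of all tested compounds plus 3 SD, computed per campaign excluding outliers beyond control limits, cut at about 13% in these data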
PLCgamma1 ctr – PLC-gamma1 enzyme inhibitors, counter-screen for PLC-beta3 inhibitor project, biochemical, fluorescence; shares compounds with PLC-gamma1 inh; purified PLC-gamma1, fluorogenic substrate; inhibition, % at 12.3 µM; 3,300 compounds, 3.1% hits; AID 743258, 2014
PLCbeta3 conf – PLC-beta3 inhibitor confirmation, biochemical, fluorescence, purified enzyme; shares compounds with PLC-gamma1 inh; 3,300 compounds, 1% hits; inhibition, % at 12.3 µM; fluorogenic substrate fluorescence; in the data active means inhibition above about 11%
Numbers stand for hits; 0 = inactive; - = no result given. Unless noted, no stated cut-off is given here; in the data, active means inhibition above about 9.5%; inactive means the rest.

SMILES	ADAM17 inh	PLC-gamma1 inh	ADAM10 inh	PLCb3 inh	KLK7 zymogen act	PLCgamma1 ctr	PLCbeta3 conf
Cc1ccc(CNC(=O)C(C)OC(=O)c2ccco2)cc1 (stereo unspecified)	0	12.8	0	0	0	0	0
NCCCn1cnc2ccccc21	0	0	0	0	0	-	-
N#Cc1ccc(C23CC4(C2)[C@H](CN(Cc2ccc(-c5ccccc5)cc2)[C@@H]4c2ccccc2)C3c2ccc(C(F)(F)F)cc2)cc1 (stereo partly specified)	0	0	0	11	0	0	0
CC1=CC(=C(C#N)C#N)C=C(C)N1CCN1CCN(C(=O)Nc2ccc(Cl)c(Cl)c2)CC1	0	0	0	0	0	-	-
O=C(CSc1n[nH]c(-c2ccccc2)n1)Nc1ccccc1O	0	9.9	0	0	0	0	0
COC(=O)c1ccc(CN(c2ccccn2)S(=O)(=O)c2ccccc2)cc1	0	0	0	0	0	-	-
Cc1cc(Nc2ccc(Cl)cc2)n(-c2ccccc2)n1	0	0	0	0	0	-	-
CC1Cc2nc(SCC(=O)Nc3ccc(F)cc3F)n(C)c(=O)c2S1 (stereo unspecified)	0	13	0	0	0	0	0
O=C(Nc1ccc(N=Nc2ccccc2)cc1)c1cccc(Cl)c1	0	12	0	0	0	0	0
Cc1ccc(S(=O)(=O)N(CC(=O)N/N=C/c2cccc(C)c2)c2cccc3cccnc23)cc1	0	11.0	0	0	0	0	0
O=C(NCCc1ccc(Cl)cc1)C1CCN(S(=O)(=O)c2cccc3nonc23)CC1	0	0	0	0	0	-	-
CCOc1ccc2[nH]c(=O)c(CN(CC3CCCN3CC)C(=O)NCc3ccccc3)cc2c1 (stereo unspecified)	0	0	0	0	0	-	-
O=C(O)CSc1nnc(COc2ccc([N+](=O)[O-])cc2)n1-c1ccccc1	0	0	0	0	0	-	-
C#CCOCCOCCOCCNc1nc(N2CCN(C(=O)[C@H](CCCN=C(N)N)n3cc(C(N)[C@@H](C)CC)nn3)CC2)nc(N2CCN(C(=O)[C@H](CC(N)=O)n3cc([C@@H](N)C(C)C)nn3)CC2)n1 (stereo partly specified)	0	0	0	14	0	0	0
COc1cc(/C=N/NC(=O)c2cccnc2)ccc1OCC(=O)Nc1c(C)cc(C)cc1C	0	10	0	0	0	0	0
COCC(=O)Nc1ccc([N+](=O)[O-])cc1OC	0	0	0	0	0	-	-
O=C(Cn1nc(CNc2ccc(Br)cc2)[n+]2c1CCCCC2)c1ccc([N+](=O)[O-])cc1	0	9.8	0	0	0	0	0
Oc1c(N=NC(=S)Nc2ccccc2F)c2ccccc2n1Cc1ccc(F)cc1	0	10	0	0	0	0	0
O=C1CN(C(=O)COC(=O)c2cccc(Br)c2)c2ccccc2N1	0	14.0	0	0	0	0	0
C/C(=N/NC(=O)c1cccs1)c1ccc(NC(=O)COc2ccc(Cl)cc2Cl)cc1	0	0	0	11.5	0	0	0
CN1CCN(S(=O)(=O)c2cccc(C(=O)Oc3cccc(Br)c3)c2)CC1	0	0	0	0	0	-	-
C=CCn1c(SCC(=O)Nc2ccccc2-c2ccccc2)nnc1-c1ccccc1	0	13	0	0	0	0	0
CC(=O)c1cc(-c2ccc(F)cc2)n(CCC(=O)NC(C)(C)C)c1C	0	21	0	0	0	0	0
CCCOc1ccc(C(NC(=O)CC(C)C)NC(=O)CC(C)C)cc1OC	0	0	0	0	0	-	-
COC(=O)CCC(NC(=O)c1cc(-c2ccc3c(c2)OCCO3)oc1C)C(=O)OC (stereo unspecified)	0	0	0	0	0	-	-
SMILES	ADAM17 inh	PLC-gamma1 inh	ADAM10 inh	PLCb3 inh	KLK7 zymogen act	PLCgamma1 ctr	PLCbeta3 conf
Cc1cc(C)nc(NC(=O)CSc2nnnn2-c2ccccc2)n1	0	12	0	0	0	0	0
Cc1ccc(NC(=O)CSc2nnc(NC(=O)C(C)C)s2)c(C)c1	0	0	0	0	0	-	-
CNCCOc1nc(N2CCOCC2)nc(C)c1[N+](=O)[O-]	0	0	0	0	0	-	-
CC(SC(C)C(=O)NN=Cc1cccc(Cl)c1)C(=O)NN=Cc1cccc(Cl)c1 (stereo unspecified)	0	0	0	11	0	0	0
COc1ccc(OC)c(S(=O)(=O)NC(=O)C2(C)CCN2C(=O)Cc2ccccc2Cl)c1 (stereo unspecified)	0	0	0	0	0	-	-
O=C(OCC(=O)c1c[nH]c2ccccc12)c1ccco1	0	0	0	10.8	0	0	0
O=C1OCc2cc(NS(=O)(=O)c3cccs3)ccc21	0	10.4	0	0	0	0	0
